Here are results for 106 compounds from ChEMBL document CHEMBL4513216, “Probing the Open Global Health Chemical Diversity Library for Multistage-Active Starting Points for Next-Generation Antimalarials” (ACS Infect Dis, 2020).

Hit rate of the full screen: of about 69,000 compounds, about 8,600 (12%) showed an effect of 50% or more. The entries come from a sample that favours strong results as a whole.

This experiment deals with Plasmodium berghei. As to the kind of experiment: Screen against P. berghei liver stage (PbLuc), transformed with Luciferase, at 10uM. The class given is functional, HepG2. Particulars: tested at 10 uM.
In the case of `Cc1cnn(CC2CCCCN2C(=O)c2ccc3[nH]cnc3c2)c1` (stereo unspecified), the INHIBITION was determined as 5.7%.
Regarding `CNc1cc(C2CCCN2C(=O)CCc2cnn(C)c2C)ccn1` (stereo unspecified), the INHIBITION is 14.6%.
`COCCC(=O)N1CCCC(CCC(=O)Nc2ccc(Cl)cc2)C1` (stereo unspecified): the INHIBITION came out at 57.2%.
Regarding `CNc1cccc(C2CCCN(C(=O)c3cnccn3)C2)n1` (stereo unspecified), the INHIBITION was found to be -37%.
For `O=C(Cc1cc(-c2ccc3c(c2)OCO3)on1)NC1CCCC1`, the INHIBITION stood at 14.6%.
The result for `CCOC(=O)c1cnn(-c2cc(Oc3ccccc3)ncn2)c1N` reads -10.9%; that for `COc1ccc(CN2CCCC2c2cccc(F)c2)c(OC)c1OC` (stereo unspecified), 16%.
In the case of `Cc1cc(C)n(C2CCCN(C(=O)CCOc3cccc(F)c3)C2)n1` (stereo unspecified), the INHIBITION is reported as -25.9%.
Turning to `CC(C)CCN1C2(CCN(c3ncccn3)C2)c2ccccc2S1(=O)=O` (stereo unspecified), the INHIBITION turned out to be 13.5%.
With `CCCc1cc(C(=O)N2C[C@H](O)[C@@H](N3CCCC3)C2)ccn1` the figure was 55.2%; with `Fc1cnc(N2CCCC3(CN(Cc4ccccc4)CCO3)C2)nc1` (stereo unspecified), -15.3%.
Turning to `CN1CCC(CNC(=O)CCSc2ccc3c(c2)OCCO3)C1` (stereo unspecified), the INHIBITION came to 28.5%.
Take `COCc1nn(C(C)C)c2c1CCN(Cc1ccc(C)o1)C2`: the INHIBITION is given as 58.8%.
With `O=C(CCCn1ccnc1)N1CCC2(CC1)[C@H](O)C[C@@H]2OCCO`, the INHIBITION is recorded as 18%.
Take `CCN1CCCC(CNC(=O)CCc2ccc(OC)c(F)c2)C1` (stereo unspecified): the INHIBITION came to 11.5%.
The result for `Cc1cc(CNC(=O)NC(C)c2ccncc2)no1` (stereo unspecified) reads 11.8%; that for `Cc1cnccc1-c1cnn(CCNC(=O)c2ccncc2)c1C1CC1`, 48%; that for `COc1ccc(C2=CCN(C(=O)CN(C)Cc3ccco3)CC2)cc1`, 46.2%.
Consider `CN(CCS(=O)(=O)c1cc(Cl)ccc1Cl)CC(=O)Nc1cccc(F)c1`, for which the INHIBITION was 59.4%.
Turning to `O=C([C@H]1CCCO1)N1CCC2(CC1)C(=O)N(CC1CC1)c1ccccc12`, the INHIBITION is 17.4%.
`CC(C)c1ccc(/C=C/CC(=O)NC2CCS(=O)(=O)CC2)cc1`: the INHIBITION was determined as 71.2%.
In the case of `Cc1ccc(N2CC[C@H](O)[C@@H]2Cc2cnn(C)c2)nn1`, the INHIBITION is given as -15.9%.
As to `Cc1cc(C(=O)N2CCCC(c3cc(=O)nc4n3CCC4)C2)on1` (stereo unspecified), the INHIBITION is 20.6%.
As to `Cc1nccn1CCCN1CCCC(c2nccn2CC2CCC2)C1` (stereo unspecified), the INHIBITION is 41.8%.
In the case of `COc1ccc(-c2cnc(CN(CC(N)=O)C3CCCC3)o2)cc1`, the INHIBITION is recorded as 19.9%.
For the compound `CS(=O)(=O)c1ccc(NC(=O)CSc2ccc3c(c2)CCC3)cn1`, the INHIBITION is reported as 53.4%.
The result for `Cc1nc2c(c(=O)n1C)CCN(Cc1cc3cc[nH]c3cn1)CC2` reads 19.8%.
Take `Cc1ccccc1N1CCN(c2nc(N(C)C)nc3c2CCNC3)CC1`: the INHIBITION came out at 88.5%.
Take `CCOc1ccccc1N1CCN(CC2(O)CCCNC2)CC1` (stereo unspecified): the INHIBITION is 29.2%.
With `O=C(c1cccnc1)N1CCn2nnc(COc3cccnc3)c2C1` the figure was 47.8%; with `O=C1CN(Cc2cn(CC3CCCN(C4CCSCC4)C3)nn2)CCN1` (stereo unspecified), 54.5%.
`Cc1cc(C(F)(F)F)nc(CCNc2nc(C)nc3c2cnn3C)n1`: the INHIBITION is given as 15.3%.
In the case of `O=C(NCc1ccco1)[C@@]12CCO[C@@H]1CCN(Cc1ccccn1)C2`, the INHIBITION came to -34.7%.
The result for `Clc1ccccc1CN1CCc2nc(C3CCCCN3)ncc2C1` (stereo unspecified) reads 43.2%; that for `Cc1cc(CNC(=O)CC2CCN(C(C)C)CC2)n(C)n1`, 60.8%.
With `O=C([C@H]1CC[C@@H]2[C@@H](CCN2Cc2nccs2)O1)N1CCCCO1`, the INHIBITION was 19.5%.
`Cn1nnnc1SCCNC1CCN(c2ccc3c(c2)OCO3)CC1`: the INHIBITION worked out at 65%.
With `COc1ccc(CN2C[C@@H]3COC[C@@H](N4CCN(C)CC4)[C@@H]3C2)cc1` the figure was 68.4%; with `O=C(CN1CCCCC1Cn1cccn1)NC1CCN(C2CC2)CC1` (stereo unspecified), 26.8%.
The result for `CNc1cc(C)nc(C2COCCN2CCc2ccccc2)n1` (stereo unspecified) reads -2.9%; that for `Nc1nnc(CCNc2ncnc3c2CCN(C(=O)C2CC2)C3)s1`, -10.2%; that for `COCCC(=O)N1Cc2ccccc2OC2(CCOCC2)C1`, 26.05%.
With `COc1ccc(CN2CC(O)CN(C(=O)OCC(C)(C)C)CC2=O)cc1` (stereo unspecified) the figure was -15.6%.
Turning to `Cc1nc(CN2CCN(c3ccc4nncn4n3)C(C)C2)oc1C` (stereo unspecified), the INHIBITION is recorded as 7.27%.
The result for `O=C(c1ccc(-c2cnco2)cc1)N1CCC(Nc2cccnn2)CC1` reads -46.2%; that for `CNc1cncc(C2CCN(C(=O)c3cnco3)CC2)n1`, 8.53%; that for `CCCC(=O)N1Cc2ccccc2CC2(CCN(C)C2)C1` (stereo unspecified), 40%.
For the compound `COCC(=O)N1CCCn2c(CN3CCCC3)nnc2C1`, the INHIBITION is recorded as 56.6%.
On to `O=C(CCc1cscn1)N1CCCC(n2cncn2)C1` (stereo unspecified), for which the INHIBITION is reported as 31.8%.
Take `CCN(C)S(=O)(=O)N(Cc1cscn1)c1ccccc1`: the INHIBITION is 66.4%.
The result for `CC(C)CN1CC(O)CN(S(=O)(=O)c2ccccc2)CC1=O` (stereo unspecified) reads 10.1%.
With `O=C1[C@H]2CN(S(=O)(=O)C3CC3)C[C@H]2CN1CC1CC1` the figure was 3.69%.
As to `O=C(CC1CC1)N1CCO[C@H]2[C@H](OCCCn3cccn3)CC[C@@H]21`, the INHIBITION turned out to be 55%.
The result for `CCCc1nc(N[C@H]2COC[C@@H]2N2CCCCC2)c2cnn(C)c2n1` reads -19.8%; that for `O=C(O)c1ccc2c(CN3CCOCC3)c[nH]c2c1`, 56.5%; that for `Cc1cnc(N2C[C@@H]3[C@@H](C2)OCC(=O)N3CC2CC2)nc1`, 31.9%.
As to `O=C(c1cocn1)N1C[C@@H]2COC[C@]2(COc2cccnc2)C1`, the INHIBITION is 43.9%.
As to `CCN(CC)C(=O)c1cccc(Cn2nc(C)cc2C)c1`, the INHIBITION came out at 10.5%.
With `NC(=O)COc1cccc(CN2CCc3cncnc3C2)c1` the figure was 11.2%; with `O=C1CSC(C(F)(F)F)c2c(O)nn(C3CCCCC3)c2N1` (stereo unspecified), 38.1%.
Consider `CCN1CCc2c(cccc2NC(=O)N(C)C2CCSC2)C1` (stereo unspecified), for which the INHIBITION is on record as 50.8%.
`Nc1ccnc(N2C[C@H](O)[C@@H](N3CCN(c4ccccn4)CC3)C2)n1`: the INHIBITION is reported as 37.2%.
As to `COc1cccc(CNC(=O)N2CCN(Cc3cc(C)on3)CC2)c1`, the INHIBITION is -1.62%.
The result for `Cc1cccc2nc(CN3CCCC3Cn3cncn3)cn12` (stereo unspecified) reads 5.03%; that for `CCc1cnc(CN(C)C(=O)NC2CCN(c3ccccc3)C2)s1` (stereo unspecified), -53.7%; that for `O=C(NCC1CCOC1)c1csc(-c2ccccc2)n1` (stereo unspecified), -10.6%.
Take `Cc1cc(=O)n(CC(=O)NCCC(C)C)c(-c2cccc(Cl)c2)n1`: the INHIBITION is listed as 48.5%.
Consider `CN(CCCc1ccccc1)C(=O)c1cn2c(n1)CNCC2`, for which the INHIBITION worked out at 61.9%.
Turning to `CC(=O)N[C@@H]1Cc2ccccc2[C@H]1Nc1cc(C2CC2)ncn1`, the INHIBITION was found to be 35%.
With `Cc1nsc(NC(=O)N2CCc3sccc3C2)n1`, the INHIBITION is given as 24.1%.
Consider `CCCc1nc(C)c(C(=O)NCCN2CCCCC2)s1`, for which the INHIBITION was determined as -21.9%.
On to `Cc1ncc2c(n1)CN(Cc1nc(-c3cccs3)no1)CC2`, for which the INHIBITION is 28.8%.
Turning to `CC(C)(C)C(=O)CN1Cc2ccccc2NCCC1=O`, the INHIBITION was found to be 10.9%.
With `Cc1cc(N2CCN(C(=O)[C@@H]3C[C@H]4C=C[C@@H]3C4)CC2)cc(C)n1`, the INHIBITION was -1.84%.
Consider `COCCNCc1ccc(OCC(=O)NC(C)(C)C)cc1`, for which the INHIBITION worked out at 51.6%.
Consider `Cc1ccccc1OCCC(=O)NC(C)c1nnc2n1CCCCC2` (stereo unspecified), for which the INHIBITION is 28.8%.
Take `CC(C)n1nnc(CC(=O)NCC2(c3cccc(F)c3)CCCC2)n1`: the INHIBITION is on record as 26.7%.
Consider `O=C(NCCc1ccc(F)cc1)NC1CCCc2c1cnn2CCO` (stereo unspecified), for which the INHIBITION worked out at 18.3%.
For the compound `CC(c1ccccn1)N(C)Cc1cc2cc3c(cc2[nH]c1=O)OCO3` (stereo unspecified), the INHIBITION was determined as 21.8%.
Consider `CC(=O)Nc1nc(C(=O)N2CCCC(n3ccnc3)C2)cs1` (stereo unspecified), for which the INHIBITION is 31.9%.
Regarding `N#CC1(C(=O)N2CCCN(Cc3cscn3)CC2)CCCCC1`, the INHIBITION was -54.6%.
For the compound `CCCc1nc(CN2CCCC(c3noc(C4CC4)n3)C2)no1` (stereo unspecified), the INHIBITION was found to be 4.71%.
`Cc1cccc(CN2C[C@@H](C)[C@@]3(CCN(CC(=O)N(C)C)C3=O)C2)c1`: the INHIBITION was 2.58%.
For the compound `CN(C)C(=O)CN1C(=O)CCC12CCN(Cc1cccn1C)CC2`, the INHIBITION came out at 33.2%.
In the case of `c1cc(CO[C@H]2CC[C@H]3[C@H]2OCCN3Cc2nccs2)ccn1`, the INHIBITION is reported as 84.7%.
On to `CC(=O)N1CCC(n2nccc2-c2cnc(NCCO)nc2)CC1`, for which the INHIBITION is on record as 33.7%.
The result for `Cn1ncc2c1NC(=O)CC2c1cccs1` (stereo unspecified) reads -3.77%; that for `CN[C@@H]1CCC[C@@H](Oc2ccccc2Oc2ccc(C)cc2)[C@@H]1O`, 60.2%; that for `OCCC1(NCc2ccc(-n3cccn3)cc2)CCOCC1`, 12%.
In the case of `Cc1cc(C)nc(N2CCC(NCCSc3nnnn3C)CC2)n1`, the INHIBITION was 35.1%.
As for `COc1cc(N2CC[C@@H]3OCCN(C)[C@H]3CC2)ncn1`, the INHIBITION is 39.4%.
As to `COc1ccccc1CC(=O)N1C[C@@H]2CC[C@H]1CN(Cc1cscn1)C2`, the INHIBITION was found to be 29.6%.
For `O=C(O)c1ccn(-c2ccc(NC(=O)c3ccccc3Cl)cc2)n1`, the INHIBITION is 46.1%.
Turning to `c1ccc(CCNc2cccc(C3CCCNC3)n2)cc1` (stereo unspecified), the INHIBITION is reported as 34%.
As for `Cc1ccc(N2C[C@H]3CCC[C@@H](CN(C)C)[C@H]3C2)nn1`, the INHIBITION turned out to be -10.5%.
As for `Cc1ccc(S(=O)(=O)N2CC[C@H]3CO[C@H](CN(C)C)[C@H]3C2)cc1`, the INHIBITION is 32.2%.
On to `CN(C)Cc1ccccc1Cn1cncc1-c1cnn(C)c1`, for which the INHIBITION stood at 12.8%.
As to `N#Cc1cccc(CN2CC[C@@H]3[C@@H]2CC(=O)N3CCN2CCCC2)c1`, the INHIBITION was 21.8%.
For the compound `N#Cc1ccc(CNC(=O)C2=NN(c3ccccc3)C(=O)CN2)cc1`, the INHIBITION is listed as -72.2%.
Take `O=C(C1CC=CC1)N1CC[C@@H](O)[C@H]1Cc1cccnc1`: the INHIBITION was found to be 43%.
On to `CC(C(=O)N1CCN(Cc2ccncc2)CC1)n1cncn1` (stereo unspecified), for which the INHIBITION was determined as 4.25%.
Turning to `Cc1nc2c(c(NCCc3nccs3)n1)CCN(CC1CC1)CC2`, the INHIBITION was determined as 64.1%.
Consider `Cc1nnc(NC(=O)CN2CCc3nn(C)c(=O)cc3C2)s1`, for which the INHIBITION was 62.9%.
For `N#Cc1ccccc1Cn1cncn1`, the INHIBITION worked out at 25.3%.
The result for `c1cnc(-c2cnc(N3CCCCC3)nc2C2CCCO2)cn1` (stereo unspecified) reads -14.1%.
With `c1ccc(O[C@H]2COCCN(Cc3c[nH]c4ccccc34)C2)cc1` the figure was -41.9%.
